# Compound activity deposited in PubChem by National Center for Advancing Translational Sciences (NCATS).
# Many of the other results were omitted from the sample, so hits are more common in it than they were.
# RXFP1 ag: agonists of human relaxin receptor RXFP1; Potency, µM (top dose mostly 57.5 µM), without a hit: at the top dose activation, hits mostly activators; 370,000 tested, 0.3% active; HEK293T-RXFP1 cAMP TR-FRET, 30 min; response scale: percent of porcine relaxin response, buffer zero; note: potency is the fitted concentration of half-maximal effect; % is set by controls: 0 for no effect and ±100 for the full control effect; nearly all actives have a fitted effect of over 60% in size
# Target sequence (Q9HBX9 whole entry, looked up): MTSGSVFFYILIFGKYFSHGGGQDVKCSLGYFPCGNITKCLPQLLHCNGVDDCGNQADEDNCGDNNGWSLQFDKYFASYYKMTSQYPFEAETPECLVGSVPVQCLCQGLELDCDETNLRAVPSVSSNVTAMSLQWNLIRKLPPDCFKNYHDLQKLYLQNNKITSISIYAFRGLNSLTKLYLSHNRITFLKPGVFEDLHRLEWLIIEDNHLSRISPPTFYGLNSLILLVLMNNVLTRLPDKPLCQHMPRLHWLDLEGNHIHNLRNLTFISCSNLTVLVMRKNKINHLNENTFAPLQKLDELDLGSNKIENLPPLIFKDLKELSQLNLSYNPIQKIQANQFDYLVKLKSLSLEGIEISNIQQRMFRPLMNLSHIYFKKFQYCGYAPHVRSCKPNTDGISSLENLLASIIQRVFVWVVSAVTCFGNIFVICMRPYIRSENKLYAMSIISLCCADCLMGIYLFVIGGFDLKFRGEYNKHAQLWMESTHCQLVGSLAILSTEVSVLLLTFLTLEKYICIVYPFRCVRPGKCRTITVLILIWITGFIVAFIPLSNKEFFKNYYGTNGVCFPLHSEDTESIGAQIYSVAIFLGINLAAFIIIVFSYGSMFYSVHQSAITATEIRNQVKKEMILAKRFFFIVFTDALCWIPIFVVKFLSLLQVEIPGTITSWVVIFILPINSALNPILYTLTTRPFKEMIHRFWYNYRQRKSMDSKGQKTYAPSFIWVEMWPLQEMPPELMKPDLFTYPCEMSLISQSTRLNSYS
#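 cAMP rise read by TR-FRET after 30 min, 37C compound exposure (up to 58 uM) in RXFP1-transfected HEK293 cells with Ro 20174 present. EC50 from Hill-equation fits, with 29 nM porcine relaxin as 100% and buffer as basal.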
# NPSR antagonist: blocks cAMP signaling of the human neuropeptide S receptor. Q6W5P4. 220,000 tested, 1% active. Potency, µM (highest dose often 38.3 µM), inactives show at the top dose activity change, negative = inhibition, hits mostly inhibitors. CHO-NPSR cells, cAMP TR-FRET, antagonist mode; note: potency is the fitted concentration of half-maximal effect; % is set by controls: 0 for no effect and ±100 for the full control effect; nearly all actives have a fitted effect of over 50% in size
# TSHR antagonist: human thyrotropin receptor antagonism | P16473 | TSHR-expressing cells, TSH-stimulated cAMP HTRF, 2 h; active compounds read low | activity change, negative = inhibition, % at 11.5 µM | 330,000 tested, 0.2% active | AID 504810;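 active = activity change below a set negative limit, meaning inhibition stronger than a set level, cut at about -70% in these data; inconclusive = activity change between two set negative limits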; note: % is set by controls: 0 for no effect and ±100 for the full control effect
#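 Competitive HTRF cAMP read-out (cryptate anti-cAMP antibody, cAMP-d2; 30 min, room temperature) in freshly harvested TSHR cells. Compounds added before TSH at EC80 (4nM final), followed by 2 hours' incubation at 37 deg C.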
# RXFP1 antagonist: antagonists of human relaxin receptor RXFP1; HEK293-RXFP1, relaxin-stimulated cAMP HTRF, 30 min; active compounds read low; Q9HBX9; activity change, negative = inhibition, % at 57.5 µM; AID 1259400; 350,000 tested, 0.59% active;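 active = activity change of -60% or lower, but not beyond a set lower limit; inconclusive = change between -60% and -40%, or beyond the set limit; inactive = change above -40%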; note: % is set by controls: 0 for no effect and ±100 for the full control effect
# TCR act: T cell receptor activation; primary human leukocytes, anti-CD3, IL-2 HTRF, 48 h; Potency, µM (series often up to 9.22 µM), without a hit: at the top dose activation of IL-2 secretion, usual class: activators; 330,000 tested, under 10 active; AID 504894; note: % of control where 0% means no effect
#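 Readout: HTRF IL-2, Eu-cryptate/d2 antibody pair, 320nm excitation, 665nm emission. Stimulus: a-CD3 beads, no co-stimulation. Cells: primary human leukocytes. Exposure: 48 hr with compound.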
# PTHR1 ag: PTHR1 (human) receptor agonism. Potency, µM (series often up to 115 µM), for inactives: at the top dose activation, actives largely listed as activators. HEK293 GP2 PTHR1 cells, GloSensor cAMP luminescence, 1 h. Q03431. 410,000 tested, 0.075% active. AID 743266; note: potency is the fitted concentration of half-maximal effect; nearly all actives have a fitted effect of over 55% in size
#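 HEK-293-derived GP2 cells expressing PTHR1 and a GloSensor cAMP reporter, 3,000/well, plated overnight, given luciferin plus IBMX (each 0.5 mM as added) for 1 h at 37 °C, then compound for 1 h at 37 °C. Luminescence was read after 15 min at room temperature.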
# Starred values were filed as active, the others as inactive; i = inactive; ? = inconclusive; / = not tested or not shown; ! = not active in a repeat; [ ] = remark or other dose. Unless noted, calls come from the whole dose curve; as a rule, active = well fitted curve in the direction sought with a large enough effect; inconclusive = small, poorly fitted or top-dose-only effect, or another doubt; inactive = no such curve, though single readings can be large; an effect the other way counts as inactive or inconclusive.
SMILES,RXFP1 ag,NPSR antagonist,TSHR antagonist,RXFP1 antagonist,TCR act,PTHR1 ag
Cc1cc(C)n(-c2nc(Nc3ccccc3)nc(-n3nc(C)cc3C)n2)n1,5%,4%[46.1 µM],6,12,4%,-28%[57.5 µM]
COc1ccc(C2C(C#N)=C(N)OC3=C2C(=O)CC(C)(C)C3)cc1OC (centres undefined),0%,-5%,0,-76*,0%,-7%
COc1ccc(CN2C(=O)c3cccnc3C2=O)cc1S(=O)(=O)N1CC(C)Oc2ccccc21 (centres undefined),?,/,4,3,-4%,-31%
C[C@@H](c1ncncc1F)C(O)(Cn1cncn1)c1ccc(F)cc1F (some centres undefined),/,/,/,-2,/,/
CN(C)c1ccc(-c2nc3cc(N)ccc3o2)cc1,28µM*,/,-4,19,-10%,-37%
O=C(/C=C/c1ccco1)NC(=S)Nc1cccc(-c2nc3ccccc3o2)c1,9%,1.6µM*,11,?,5%,i
O=C(CCCN1C(=O)/C(=C/c2ccccc2Cl)SC1=S)Nc1cccnc1,1%,/,-72*,6,-1%,-6%
CC(C)(C)NC(=O)C(c1ccc(O)cc1)N(Cc1ccccc1)C(=O)CCC(=O)Nc1nccs1 (centres undefined),1%,/,-98*,-4,-6%,i
O=c1[nH]sc2cc(Cl)ccc12,/,/,/,19,/,/
Cc1ccn2c(c1)nc(=O)c1cc(S(=O)(=O)N3CCCCC3)ccc12,5%,/,6,-9,-8%,i
Cc1ccc(N=C2NC(=O)/C(=C/c3cccs3)S2)cc1C,0%,-29%,-8,-77*,-3%[46.1 µM],-17%
COc1ccc(CCNC(=O)C(C)OC(=O)c2nsc(Cl)c2Cl)cc1OC (centres undefined),1%,/,1,11,3%,-29%
CCC1CN(C(=O)N2CCC(C(=O)NCCc3ccccc3Cl)CC2)c2cc(C)ccc2O1 (centres undefined),3%,/,/,-87*,/,-95%
N#Cc1cc(NC(=O)C(=O)O)c(Cl)c(NC(=O)C(=O)O)c1,/,/,/,9,/,/
CC(C)C1Nc2ccc(C(=O)N3CCN(c4ccccn4)CC3)cc2NC1=O (centres undefined),-3%,/,-113*,-27,0%,-9%
COc1cccc(CNC(=O)C2CCCN(c3nnc(-n4c(C)ccc4C)s3)C2)c1OC (centres undefined),-1%,/,/,/,/,i
COc1cc(-c2cc(OC)c3c(C)oc(C)c3c(=O)c2)ccc1OC(=O)c1ccccc1F,1%,/,/,-68*,/,i
COc1cc(C(C(=O)NCc2ccccc2)N(C(=O)c2snc(C(N)=O)c2N)C2CCCC2)cc(OC)c1OC (centres undefined),-1%,/,-108*,7,1%,-12%
COc1ccc(N2C(=O)c3ccccc3NC2c2ccc(OC)c(CSc3ccccn3)c2)cc1 (centres undefined),18%,13µM*,0,13,/,-7%[57.5 µM]
CN(C)c1ccc(NC(=O)Cn2c(SCc3ccc(F)cc3)nc3cccnc32)cc1,?,/,/,-32,/,50µM*
O=C(Nc1ccc(Cl)cc1)c1cc2c(cc1O)[nH]c1ccccc12,5%,-50%,-110*,-64*,8%,-37%
CCCCNC(=O)c1cnn2c(C)c(Cc3c(C)cc(C)cc3C)c(C)nc12,1%,/,/,-61*,/,-68%
O=C(Nc1ccc(Cl)cc1Cl)c1cc(S(=O)(=O)N2CCN(c3ccccc3F)CC2)ccc1F,0%,/,/,-7,/,i
Cc1cc(Nc2cccc(C(F)(F)F)c2)nc2ccc(NC(=O)c3cccnc3)cc12,6%,/,/,-72*,/,i
CN(C)CCC1(C2=CCCC2)CC/C(=C/c2ccc(Cl)cc2)C1=O (centres undefined),/,/,/,-73*,1%,i
SMILES,RXFP1 ag,NPSR antagonist,TSHR antagonist,RXFP1 antagonist,TCR act,PTHR1 ag
C#Cc1cccc(NC(=O)c2ccc3c(c2)C(=O)N(Cc2cccnc2)C3=O)c1,-1%,/,-26,-88*,1%,-34%
O=C1Nc2ccccc2C1(c1ccc(O)cc1)c1ccc(O)cc1,/,/,/,-29,/,/
COc1cc(Nc2ncc3c(n2)CCN(Cc2cc(Br)cs2)C3)cc(OC)c1,-1%,/,/,-10,/,6%
CC1CCCCN1C(=O)Cn1c(=O)n(-c2ccc(Cl)cc2)c(=O)c2c3c(sc21)CCC3 (centres undefined),1%,/,/,/,/,17%
CCCCC(c1nnnn1C1CCCC1)N1CCN(C(=O)c2ccco2)CC1 (centres undefined),-2%,-18%[46.1 µM],-5,6,-2%,-6%
Cc1ccc(N=C2NC(=O)/C(=C/C=C/c3ccco3)S2)cc1,2%,-28%,2,-67*,2%[46.1 µM],-6%
O=C(Nc1ccccc1)N(Cc1cccc(Cl)c1)c1ccccn1,1%,/,/,-37,/,-30%
CCOc1cccc2sc(N3CCN(C(=O)C(C)(C)C)CC3)nc12,1%,/,/,-3,/,i
CC(C)(C)c1csc(NNC(=O)c2ccc(Cl)cc2)n1,0%,-5%,8,-95*,4%,-20%
O=C(Nc1ccccc1)C(c1ccccc1)C1CCCC1 (centres undefined),-2%,-27%,-1,-70*,-1%[46.1 µM],-35%
COc1ccc(CNS(=O)(=O)c2ccc(-n3cccn3)cc2)cc1,1%,/,-9,7,1%,-24%
Cc1ccc(C)c(N2C(=O)N(C)c3ccccc3S2(=O)=O)c1,0%,/,/,/,/,-6%
CCOc1ccc(C(=O)c2cn(CC(=O)Nc3ccc(F)cc3)c3cc4c(cc3c2=O)OCO4)cc1,10%,/,/,/,/,-25%
O=C(CSc1nnc(-c2c[nH]c3ccccc23)o1)N(Cc1ccccc1)c1ccc(F)cc1,-1%,7.9µM*,-39,-17,2%[46.1 µM],i
Cc1cccc(CCN(C(=O)c2csnn2)C(C(=O)NC2CCCC2)c2ccco2)c1 (centres undefined),3%,/,10,-73*,0%,6%
CC(C)(C)c1ccc(C(=O)NCC(c2ccco2)S(=O)(=O)c2ccccc2)cc1 (centres undefined),10%,/,/,-12,/,-33%
CCN(c1ccccc1)S(=O)(=O)c1ccc(NC(=O)c2nc(S(C)(=O)=O)ncc2Cl)cc1,3%,/,-89*,?,-2%,-90%
